# Reference: PubChem BioAssay AID1117264 (The Scripps Research Institute Molecular Screening Center, 2014)
# Screen size: about 89,000 compounds; about 440 (0.49%) were called active.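 How the source made its calls: active means inhibition above the mean inhibition across all screened compounds plus 3 SD (cut at about 11% in these data); inactive means the rest.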 The entries come from a sample that favours actives as a whole.
# Molecular target: RNA-editing ligase 1, mitochondrial (Trypanosoma brucei brucei) (UniProt P86926)
# Test: TbREL1 RNA ligase inhibitors, primary screen, biochemical, FRET fluorescence (AID 1117264);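 further: 0% = plate median of test wells and 100% = NSC42067 control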
# Conditions: TbREL1 RNA ligation, at 9.66 µM, hits give high values
# Sequence of RNA-editing ligase 1, mitochondrial (Trypanosoma brucei brucei) (P86926 whole entry, looked up): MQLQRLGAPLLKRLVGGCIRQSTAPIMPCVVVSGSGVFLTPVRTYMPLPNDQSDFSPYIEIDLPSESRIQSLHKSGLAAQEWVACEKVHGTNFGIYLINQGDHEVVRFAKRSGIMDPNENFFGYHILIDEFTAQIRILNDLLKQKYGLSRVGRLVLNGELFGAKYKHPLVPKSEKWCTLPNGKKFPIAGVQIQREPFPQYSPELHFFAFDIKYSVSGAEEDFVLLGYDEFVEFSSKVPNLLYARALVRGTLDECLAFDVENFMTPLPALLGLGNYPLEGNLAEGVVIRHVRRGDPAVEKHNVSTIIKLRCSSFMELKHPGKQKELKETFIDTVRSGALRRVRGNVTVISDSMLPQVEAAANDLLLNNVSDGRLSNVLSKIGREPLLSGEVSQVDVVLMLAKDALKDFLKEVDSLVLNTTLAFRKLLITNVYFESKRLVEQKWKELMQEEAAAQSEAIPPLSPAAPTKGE
row,SMILES,inhibition
1,Cc1ccc(S(=O)(=O)N(C)C)cc1NC(=O)COC(=O)c1c(C)noc1C,-2.07% (inactive)
2,CC(Oc1ccccc1)C(=O)Nc1c2c(nn1-c1ccccc1)CS(=O)C2 (centres undefined),0.74% (inactive)
3,CC(C)Cn1c(N)c(C(=O)NCc2cccs2)c2nc3ccccc3nc21,44% (active)
4,CC(C)(C)OC(=O)c1c(N)n(CCCN2CCCC2=O)c2nc3ccccc3nc12,-0.01% (inactive)
5,Cc1c(C(=O)OCC(=O)N2CCCC2=O)oc2ccccc12,-0.28% (inactive)
6,COc1ccc(C2COC(=O)C2=N)c(NC(=O)c2ccccc2)c1 (centres undefined),-1.11% (inactive)
7,Nc1ccc2nc3c(=O)[nH]c(=S)[nH]c3nc2c1,50.5% (active)
8,COc1ccc(N2CCC(CNC(=S)Nc3c(C)cccc3C)C2)cc1 (centres undefined),-3.26% (inactive)
9,COc1cccc(CNC(=O)C2CCCN(c3ncnc4c3nc3n4CCCCC3)C2)c1 (centres undefined),0.12% (inactive)
10,COc1ccc(-c2cc(-c3nnc(SCC(=O)Nc4cccc5ccccc45)n3N)[nH]n2)cc1,-2.51% (inactive)
11,Cc1nc(Cl)c(C#N)c2c1CCCC2,8.75% (inactive)
12,Cc1ccc(NC(=O)C(C)Sc2nnc(C3CC3)n2C2CC2)cc1S(=O)(=O)N1CCOCC1 (centres undefined),5.95% (inactive)
13,Nc1ncnc2c1ncn2[C@@H]1O[C@H](C(=O)N[C@@H](CCc2ccccc2)C(=O)NCC(=O)N2CCOCC2)[C@@H](O)[C@H]1O,-1.68% (inactive)
14,C=CCn1c(=S)[nH]c2scc(-c3ccco3)c2c1=O,20.5% (active)
15,Cc1cccc(N2CCN(C(c3ccccc3)c3nnnn3CC3CCCO3)CC2)c1C (centres undefined),-2.64% (inactive)
16,COCC(=O)N(C)[C@H]1C[C@H]2c3cc(Oc4ccccc4C)ccc3CCN2C(=O)[C@H]1[C@H](C)O,1.02% (inactive)
17,Cc1ccc2c(CN3CCN(S(=O)(=O)c4ccccc4C(F)(F)F)CC3)cc(=O)oc2c1,6.44% (inactive)
18,CCOC(=O)[C@H]1[C@H]2COc3ccc(Cl)cc3[C@@H]2N2C(=O)c3cc(C)ccc3NC(=O)[C@@]12C,-1.49% (inactive)
19,COc1cc(NC(=O)CCS(=O)(=O)c2ccc3c(c2)oc(=O)n3C)cc(OC)c1,12.5% (active)
20,CC1CCCCN1C(=O)Cn1c(=O)oc2cc(S(=O)(=O)N3CCCCC3)ccc21 (centres undefined),-1.44% (inactive)
21,CC1CCN(C(=O)COC(=O)c2cc(S(=O)(=O)N3CCOCC3)ccc2Cl)CC1,-2.18% (inactive)
22,Cc1c(Cl)cccc1NC(=O)NCCCN1CCCC1=O,5.26% (inactive)
23,NC(=O)COC(=O)c1ccc2c(c1)C(=O)N(Cc1ccco1)C2=O,-0.09% (inactive)

row,SMILES,inhibition
1,CC(=O)N(CN1C(=O)C2C3C=CC(C3)C2C1=O)c1cccc(Cl)c1 (centres undefined),-2.46% (inactive)
2,Cc1cccc(C)c1NC(=O)C(c1cccc(F)c1)N1CCN(C)CC1 (centres undefined),-2.52% (inactive)
3,COc1cccc(CNC(=O)COC(=O)CN2C(=O)NC3(CCCCC3C)C2=O)c1 (centres undefined),1.52% (inactive)
4,CSCCC(NC(=O)COc1ccccc1)C(=O)Nc1ccc(C)cc1 (centres undefined),-0.75% (inactive)
5,COc1ccc(NC(=O)C(Br)C(C)C)cc1 (centres undefined),-2.35% (inactive)
6,O=[N+]([O-])c1ccc2c(c1)C(O)n1nc(-c3ccccc3)nc1S2 (centres undefined),5.85% (inactive)
7,CC(C)(C)C1C/C(=C/c2ccco2)C(=O)/C(=C/c2ccco2)C1 (centres undefined),32.6% (active)
8,C=CCNC(=S)NNC(=O)c1cc(Cl)ccc1OC,-1.18% (inactive)
9,COc1ccc(N2C(=O)CC(Nc3ccc(F)cc3)C2=O)c([N+](=O)[O-])c1 (centres undefined),-1.86% (inactive)
10,O=C(NC1CCCCC1)C1CCCN(S(=O)(=O)c2ccc(Br)s2)C1 (centres undefined),1.07% (inactive)
11,CCn1c(=S)sc2c(=O)n(CC(=O)Nc3ccc(OC)cc3)c(C)nc21,-1.47% (inactive)
12,CCOc1ccc(C(=O)CCC(=O)Nc2ccncc2)cc1,-0.23% (inactive)
13,CC(C)C[C@@H](CO)N1CCN(Cc2ccc(O)cc2)CCC1=O,-1.07% (inactive)
14,O=C(COC(=O)CNS(=O)(=O)c1ccccc1)NC12CC3CC(CC(C3)C1)C2,-1.46% (inactive)
15,Cc1cc(=O)oc2cc(OCC(=O)Nc3nnc(C4CC4)s3)ccc12,4.82% (inactive)
16,COc1ccccc1NC(=S)N1CCC(NC(=O)C23CC4CC(CC(C4)C2)C3)CC1,-2.86% (inactive)
17,CC(=O)Nc1ccc(NC(=O)[C@@H](NC(=O)c2cccc(C)c2)C(C)C)cc1,1.63% (inactive)
18,Nc1nc(Nc2ccccc2)nc(NCCO)c1[N+](=O)[O-],7.49% (inactive)
19,COc1ccc(N2C(=O)CC(SC(C)C)C2=O)cc1 (centres undefined),-3.91% (inactive)
20,COc1ccc(CCNC(=O)CSc2nc3[nH]ncc3c(=O)n2-c2cccc(C(F)(F)F)c2)cc1OC,-1.55% (inactive)
21,O=C1CCC/C=C\C[C@@H](CC(=O)N(CCO)Cc2ccccc2)C(=O)NCCO1,3.07% (inactive)
22,Cc1ccc(NC(=O)Cn2cccc2C2=NC(c3ccccc3)CO2)c(C)c1 (centres undefined),-0.96% (inactive)
23,CNc1nc(Nc2ccc(C)c(Cl)c2)nc(N)c1[N+](=O)[O-],13.4% (active)

row,SMILES,inhibition
1,CCOC(=O)N1CCN(C(=O)c2ccccc2N(Cc2ccccc2)S(=O)(=O)c2ccc(OC)cc2)CC1,-1.48% (inactive)
2,Cc1cc(=O)[nH]c(SCC(=O)Nc2ccc(Cl)cc2C)n1,6.53% (inactive)
3,Cc1ccccc1NC(=S)N(CCCN1CCOCC1)Cc1cccs1,-3.36% (inactive)
4,CCc1ccc(CN2C(=O)c3ccccc3C2C(=O)NCC2CCCO2)cc1 (centres undefined),-0.89% (inactive)
5,O=C(CN1CCN(c2ccccn2)CC1)NCc1cccs1,-2.97% (inactive)
6,COc1cccc(NC(=O)CN(C)C(=O)CSCc2nc3scc(-c4cccs4)c3c(=O)[nH]2)c1,-0.31% (inactive)
7,CCCCn1nnnc1C(c1ccccc1)N1CCN(c2ccccc2OC)CC1 (centres undefined),0.09% (inactive)
8,COc1ccccc1NC(=S)N1CCN(C(c2ccccc2)c2ccccc2)CC1,-6.34% (inactive)
9,N/C(=N\OC(=O)Cc1ccc([N+](=O)[O-])cc1)c1ccccn1,5.64% (inactive)
10,COC(=O)C1=C(C)N(Cc2ccccc2)C(=NCCCOC(C)C)N[C@H]1c1ccccc1,8.47% (inactive)
11,Cc1cccc(Nc2nnc(SCC(=O)c3c(N)n(C4CC4)c(=O)[nH]c3=O)s2)c1C,1.72% (inactive)
12,CC1=C(C(=O)N(C)C)C(c2ccccc2OC(F)F)NC(=O)N1 (centres undefined),-1.25% (inactive)
13,COc1ccc([N+](=O)[O-])cc1N(CC(=O)Nc1ccccc1C(=O)N1CCOCC1)S(C)(=O)=O,-1.27% (inactive)
14,Nc1c(Cl)cc(-c2csc(N3CCCC3c3nc4cc(Cl)c(Cl)cc4n3CCOCCO)n2)cc1Cl (centres undefined),-4.69% (inactive)
15,O=C(CSc1ccc([N+](=O)[O-])cn1)Nc1ccc(N2CCOCC2)c(Cl)c1,4.47% (inactive)
16,CCN(C(=O)CSc1nnc(-c2ccc(OC(F)F)cc2)n1N)C1CCS(=O)(=O)C1 (centres undefined),-0.55% (inactive)
17,O=C(CSc1nccn1-c1cccc(F)c1)NC1CCCC1,-3.03% (inactive)
18,CC(C)NC(=O)C1(C)CCCCN1Cc1cccc(C(F)(F)F)c1 (centres undefined),-3.05% (inactive)
19,Cc1cccc(NC(=S)N2CCCC(c3nc4ccccc4[nH]3)C2)c1 (centres undefined),-6.41% (inactive)
20,CCCn1c(CCNc2nc(-c3ccc(OC)cc3)cs2)nc2ccccc21,1.63% (inactive)
21,COc1ccc(NC(=O)CCN2C(=O)/C(=C/c3ccc4c(c3)OCO4)SC2=S)cc1,-1.87% (inactive)
22,CC[C@@H](C)[C@@H]1CN([C@@H](C)CN2CCC[C@H]2CN2C(N)=NC[C@H]2C(C)C)C(=N)N1CCc1ccc(Cl)c(Cl)c1,14% (active)
23,COC(=O)C1=C(C)N(Cc2cccc(C(F)(F)F)c2)C(=NCc2ccccc2)NC1c1ccccc1C(F)(F)F (centres undefined),18.8% (active)

row,SMILES,inhibition
1,O=C(O)COCC(=O)NCc1csc2ccc(Cl)cc12,2.32% (inactive)
2,Cc1cc(C)cc(NC(=O)NC2CCCCCCC2)c1,4.83% (inactive)
3,COC(=O)[C@@]12CCCCC=C1N(CCc1ccc(Cl)cc1)C(=O)[C@H]2CC(=O)NCc1ccc(OC)c(OC)c1,-3.3% (inactive)
4,CCOC(=O)C1CCN(CC(=O)Nc2ccc(OC)c(S(=O)(=O)N3CCCCC3)c2)CC1,2.37% (inactive)
5,COc1ccccc1/C=C/C(=O)OCC(=O)NC1CCCCCC1,1.81% (inactive)
6,O=C(CSc1nc2ccccc2nc1N1CCCCC1)N1CCN(S(=O)(=O)c2cccc([N+](=O)[O-])c2)CC1,-1.26% (inactive)
7,O=C(Oc1cccc(NC2=NS(=O)(=O)c3ccccc32)c1)c1ccncc1,0.38% (inactive)
8,CC1CN(CC(=O)NC(C)c2ccccc2)CC(C)O1 (centres undefined),1.72% (inactive)
9,CCOC(=O)COc1cc(OCC(=O)OCC)c2c(=O)cc(-c3ccccc3)oc2c1,2.07% (inactive)
10,O=C(Nc1cccc(F)c1)NC1CCCCCCC1,12% (active)
11,Cc1cc(NS(=O)(=O)c2ccc(NC(=O)CSc3nnc(SCc4ccc(F)cc4)s3)cc2)nc(C)n1,1.56% (inactive)
12,Cn1ccnc1SCC(=O)Nc1ccc2c(c1)OCCO2,2.46% (inactive)
13,CC(C)CNC(=O)OCc1cn(Cc2ccc(F)cc2)nn1,-1.2% (inactive)
14,O=C(CSc1nc2sc3c(c2c(=O)n1-c1ccccc1)CCCC3)NN=Cc1ccc(OCc2ccccc2)cc1,0.03% (inactive)
15,CC1CCN(S(=O)(=O)c2ccc3[nH]c(=O)ccc3c2)CC1,2.13% (inactive)
16,CN(C)/C(=N\OC(=O)c1ccccc1)c1nonc1N,0.81% (inactive)
17,O=C(Nn1cc(C(=O)N2CCN(c3ccccc3F)CC2)c2ccccc2c1=O)c1cnccn1,12.8% (active)
18,Cc1cc(C)cc(N(CC(=O)NC2CCCC2)C(=O)CCC(=O)Nc2cc(C)on2)c1,0.2% (inactive)
19,CN1CCN(/N=C2/C(=O)Nc3ccc([N+](=O)[O-])cc32)CC1,11.2% (active)
20,COc1cccc(CNC(=O)CNS(=O)(=O)c2ccc3nc(C)sc3c2)c1OC,-4.98% (inactive)
